Experimental data reported in PubChem BioAssay (NCATS).
Results filed as inconclusive are left out. A number with no mark means an inactive call. Active and inactive are the calls of the source. Calls come from the whole dose curve; as a rule, active = well fitted cell-killing curve with a large enough effect; inconclusive = small, poorly fitted or top-dose-only effect; inactive = flat fitted curve, though single readings scatter.

Test: Cell Viability - LYMP1-002 - Assay at 40 hr (AID 994); note: nearly all actives have a fitted effect of over 60% in size;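 for viability change, negative = cytotoxic: 0% = DMSO only and full inhibition = 92 µM tetraoctylammonium bromide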
Conditions: LYMP1-002 lymphoblastoid cell viability; series mostly up to 92.2 µM; viability change, negative = cytotoxic: at the top concentration
Excerpt: NIH Chemical Genomics Center [NCGC]
NIH Molecular Libraries Screening Centers Network [MLSCN]
National Institutes of Environmental Health Sciences [NIEHS]
National Toxicology Program [NTP]
We have developed a 1536-well cell-based assay for quantitative high throughput screening (qHTS) against a number of cell lines to determine in vitro cytotoxicity of small molecules. This particular assay uses a human lymphoblastoid cell line (LYMP1-002) purchased from Coriell Institute for Medical Research.
NCGC Assay Protocol Summary:
The CellTiter-Glo luminescent cell viability assay (Promega) is a homogeneous method to measure the number of viable cells in culture. The end point readout of this assay is based on quantitation of intracellular ATP, an indicator of metabolic activity, using the luciferase reaction. Luciferase catalyzes the oxidation of beetle Luciferin to oxyluciferin and light in the presence of ATP. The luminescent signal is proportional to amount of ATP present.
Using the CellTiter-Glo luminescent cell viability assay, the amount of cellular ATP was measured in the lymphoblastoid cell line with complete culture medium following compound treatment for 40 hours. The assay was performed in opaque white Kalypsys 1536-well plates. In the screen, tetraoctylammonium bromide was used as positive control. Library compounds were measured for their ability to cause acute toxicity in the cell line, as reflected by a decrease in intracellular ATP levels, in a concentration-dependent manner. […] AC50 values were determined from concentration-response data modeled with the standard Hill equation.
qHTS protocol for CellTiter Glo lymphoblastoid cellular assay
[Step] [Parameter] [Value] [Description]
1. Reagent; 5 uL; 2500 lymphoblastoid cells/well
2. Time; 5 hr; 37 C incubation
4. Controls; 23 nL; Tetraoctylammonium bromide 6.4pM to 92 uM
5. Time; 40 hr; 37 C incubation
6. Reagent; 5 uL; CellTiter Glo reagent
7. Time; 30 min; Room Temperature
8. Detection; Luminescence; Viewlux plate reader
Keywords: cell viability, cytotoxicity, lymphoblastoid cell line, luminescence, NTPHTS, NTPHTS_NCGC, NIEHS, DSSTox, MLSMR, MLSCN, NIH Roadmap, qHTS, NCGC
Potency is the fitted concentration of half-maximal effect.

| SMILES | viability change, negative = cytotoxic | Potency |
| --- | --- | --- |
| Cc1ccccc1C#N | 1.13% | – |
| Cc1cc(C)cc(N)c1 | -3.52% | – |
| C=C(C)C(N)=O | 6.58% | – |
| Cc1cccc(C(=O)O)c1[N+](=O)[O-] | -8.18% | – |
| CC1=C(/C=C/C(C)=C/C=C/C(C)=C\C=O)C(C)(C)CCC1 | – | 50.1 µM (active) |
| Nc1cccc(N)c1 | -6.14% | – |
| Cc1c(N)cccc1N | -4.05% | – |
| O=CNc1ccccc1 | -4.19% | – |
| O=C(O)/C=C/C(=O)O | -6.74% | – |
| CC(=O)c1cccc([N+](=O)[O-])c1 | -10% | – |
| Cc1cc(C)cc([N+](=O)[O-])c1 | 1.88% | – |
| CCN(CC)c1cccc(O)c1 | -2.23% | – |
| Cc1cc(C)cc(O)c1 | -9.15% | – |
| Cc1c(N)cccc1[N+](=O)[O-] | -7.88% | – |
| FC(F)(F)c1ccccc1Cl | -4.9% | – |
| OC1CCCC1 | 2.2% | – |
| NC(=O)CCCCC(N)=O | -3.45% | – |
| c1ccc2c(c1)Oc1ccccc1S2 | -8.62% | – |
| O=C(Cl)c1ccccc1[N+](=O)[O-] | -8.8% | – |
| Nc1ccc(Cl)cc1[N+](=O)[O-] | -2.53% | – |

| SMILES | viability change, negative = cytotoxic | Potency |
| --- | --- | --- |
| CCCCCCCCC/C=C/CC1CC(=O)OC1=O (stereo not given) | -2.66% | – |
| NC=O | 1.63% | – |
| O=C(O)c1ccccc1Cl | -6.78% | – |
| CNC(=O)N(c1ccccc1)c1ccccc1 | -1.06% | – |
| CCCCC/C=C/C=C/C=O | -5.01% | – |
| COC(=O)CC#N | -5.67% | – |
| C[C@@H]1CC2(OC3C[C@@]4(C)C5=CC[C@H]6C(C)(C)C(O[C@@H]7OC[C@@H](O)[C@H](O)[C@H]7O)CC[C@@]67C[C@@]57CC[C@]4(C)C31)OC(O)C1(C)OC21 (stereo not given in full) | -16.5% | – |
| CCC(C)(C)C | 2.64% | – |
| CCCCOCCOCCOCCCC | 1.65% | – |
| CC/C=C/C#N | 4.19% | – |
| O=[N+]([O-])c1cccc(C(F)(F)F)c1 | 3.54% | – |
| NC(=S)NNC(N)=S | 2.32% | – |
| CC/C=C1/OC(=O)c2ccccc21 | -3.96% | – |
| O=C(Cl)c1cccc([N+](=O)[O-])c1 | -3.75% | – |
| CCCCCCCCN | -4.37% | – |
| COc1ccc(N)c(C)c1 | -4.17% | – |
| CCOCCO | -1.11% | – |
| O=C(Cl)c1c(Cl)cccc1Cl | -5.27% | – |
| O=C(O)CN(CC(=O)O)CC(=O)O | -6.37% | – |
| CCCCC(=O)N(C)C | -2.63% | – |
